Bioassay records from PubChem BioAssay.
The list is not random: actives were taken first. Their share in the collection is about 11%.
IL1B secr inh: inflammasome signaling inhibition, IL-1 beta readout | THP-1 LPS/ATP IL-1B secretion, AlphaLISA, 16 h; hits give low values | activity change, % at 57.5 µM | actives 4.7% (n = 360,000); in the data active = activity change below about -50%; inconclusive = mostly about -30% to -49%
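Secreted IL-1B measured by AlphaLISA bead assay after 16 h compound exposure of THP-1 cells; compounds (final up to 57.5 uM) added 1 h before LPS (250 ng/mL) and ATP (1.25 mM) stimulation; lower signal means less secretion.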
MCF10A rerep: DNA re-replication induction in MCF 10a cells | MCF 10A DNA re-replication, Hoechst nuclear intensity, 48 h | Potency, µM (series often up to 46.1 µM), hits mostly activators | actives 2.9% (n = 350,000); also: nearly all actives have a fitted effect of over 50% in size
Gal4-VP16 FLuc: inhibits Gal4-VP16 luciferase reporter, ROR gamma counter-screen. Drosophila S2 Gal4-VP16 UAS-luciferase, luminescence, 20 h. Potency, µM (highest dose often 53.6 µM), actives largely listed as inhibitors. actives 3.5% (n = 310,000). AID 2546;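 also: Gal4-VP16 expression switched on by copper sulfate through the metallothionein promoter; nearly all actives have a fitted effect of over 50% in size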
RORg inh: ROR gamma (mouse) transcription inhibition; P51450; Drosophila S2 Gal4-RORgamma UAS-luciferase reporter, 20 h; Potency, µM (top dose mostly 53.6 µM), actives largely listed as inhibitors; actives 5.4% (n = 310,000); AID 2551; also: nearly all actives have a fitted effect of over 60% in size
Target sequence (P51450 whole entry, looked up, the tested form may be a part): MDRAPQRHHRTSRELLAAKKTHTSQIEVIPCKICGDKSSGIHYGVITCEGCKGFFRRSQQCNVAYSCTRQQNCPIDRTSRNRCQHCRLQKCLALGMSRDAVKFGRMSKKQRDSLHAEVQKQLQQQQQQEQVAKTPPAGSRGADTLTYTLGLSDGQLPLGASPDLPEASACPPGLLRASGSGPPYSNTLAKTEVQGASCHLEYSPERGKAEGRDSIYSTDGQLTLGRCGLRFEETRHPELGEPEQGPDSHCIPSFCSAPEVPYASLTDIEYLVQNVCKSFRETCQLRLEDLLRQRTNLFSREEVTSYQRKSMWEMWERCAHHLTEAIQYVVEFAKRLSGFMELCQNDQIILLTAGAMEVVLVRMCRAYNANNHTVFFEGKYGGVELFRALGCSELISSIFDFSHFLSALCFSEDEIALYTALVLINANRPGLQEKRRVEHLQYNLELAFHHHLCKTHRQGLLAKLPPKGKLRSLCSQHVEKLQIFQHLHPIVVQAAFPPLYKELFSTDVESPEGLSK
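Stably transfected Drosophila Schneider cells are the test system, with ROR gamma fused to Gal4 and luciferase under UAS control; luminescence is read after 20 hr of 700 uM copper sulfate induction at ambient temperature.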
SW480 rerep: inducers of DNA re-replication in SW480 colon cancer cells | SW480 DNA re-replication, Hoechst DNA content imaging, 48 h | Potency, µM (series often up to 46.1 µM), usual class: activators | actives 1.8% (n = 340,000) | AID 624297; also: nearly all actives have a fitted effect of over 55% in size
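Hoechst fluorescence of nuclei (405 nm excitation, 500-530 nm emission) measured by plate-scanning imager after 48 hr compound exposure at 37 C; re-replication scored as increased number of nuclei with elevated intensity.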
Hits are given with their value; 0 = inactive; ? = inconclusive; - = no result shown; [ ] = another dose, or the depositor's remark. Unless noted, calls follow the shape of the dose curve; as a rule, active = well fitted curve in the direction sought with a large enough effect; inconclusive = small, poorly fitted or top-dose-only effect, or another doubt; inactive = no such curve, though single readings can be large; an effect the other way counts as inactive or inconclusive.

SMILES	IL1B secr inh	MCF10A rerep	Gal4-VP16 FLuc	RORg inh	SW480 rerep
COc1ccc(NC(=O)C2(C)Cc3c(-c4ccc(C(N)=O)cc4)ccnc3O2)cn1 (stereo unspecified)	0	-	-	-	-
CC(C)(C)C(=O)Nc1nnc(SCc2cccc(F)c2)s1	0	0.651µM	0	?	0
Cn1c2ccccc2c(=O)c2cc(C#Cc3ccccn3)ccc21	0	0	?	?	0
CCOC(=O)Cc1csc(SCC(=O)c2c(N)n(CC(C)C)c(=O)n(C)c2=O)n1	0	?	10µM	?	0
Cc1cccc(-n2ncc3c(NCc4cccnc4)ncnc32)c1	0	0	0	0	0
Cc1cccc(NC(=S)NCc2ccccc2)c1C	0	0	5.62µM	3.98µM	0
C=C1CC2(CC(c3ccccc3)OC(c3ccccc3)C2)OC1=O (stereo unspecified)	-115	12µM	-	-	?
O=C1CC(N2CCCN(C3CC(=O)N(c4ccc(F)cc4)C3=O)CC2)C(=O)N1c1ccc(F)cc1 (stereo unspecified)	0	0	?	17.8µM	0
CCc1nnc(NC(=O)c2ccc(S(=O)(=O)N(CC(C)C)CC(C)C)cc2)o1	0	8.9µM	0.35µM	0.32µM	0
C=CCn1cnc2c(c1=O)c1nc3ccccc3nc1n2/N=C/c1cc(OC)c(OC)c(OC)c1	0	?	0	0[10 µM]	0[9.22 µM]
COc1cc(C(=O)NC(=S)Nc2nccs2)cc(OC)c1OC	0	0	?	3.16µM	0
CCOC(=O)C1CN(C(=O)OCC)CC1=NNC(N)=O (stereo unspecified)	0	-	-	-	-
CN(NS(=O)(=O)c1ccc(Br)cc1)c1nc(C(F)(F)F)nc2ccccc12	-55	0	?	?	0
Cc1ccc(O)c(NC2=C(Cl)C(=O)N(Cc3ccccc3)C2=O)c1	0	0	?	?	0
C/C(CC(=O)Nc1cccc(C(F)(F)F)c1)=N\NC(=O)Cc1ccccc1	0	0	0[10 µM]	?	0
CCNC(=O)C1(C)CCN(Cc2ccc(C#N)cc2)C1 (stereo unspecified)	0	-	-	-	-
CN[C@]1(C)[C@H]2CC[C@@H](C2)C1(C)C	-	-	0	0	-
CCn1c(SCc2c(Cl)cccc2Cl)nc2nc3c(cc2c1=O)CCCC3	0	23.1µM	-	-	?
Nc1nc(=S)n(-c2ccccc2)[nH]1	0	0	0	?	0
COc1ccccc1NC(=O)Cc1nc(=O)[nH]c(=O)[nH]1	0	-	-	-	-
COC(=O)CCn1nc(-c2ccc(Cl)cc2)c2ccccc2c1=O	0	0	0	0	0
Cc1ccccc1-c1nc(P(=O)(c2ccccc2)c2ccccc2)c(N2CCOCC2)o1	-67	0	0	0	0
CC(C)(C)OC(=O)N1Cc2cc3ccccc3nc2C1	0	-	-	-	-
Cc1ccccc1NC(=S)NCc1ccc(Cl)cc1	0	0	3.98µM	2.82µM	0
CCS(=O)(=O)c1ncc(Cl)c(C(=O)Nc2ccccc2OC)n1	-94	2.3µM	1.4µM	?	2.9µM
SMILES	IL1B secr inh	MCF10A rerep	Gal4-VP16 FLuc	RORg inh	SW480 rerep
CC1CCC2C(=O)N(c3ccc(Cc4ccncc4)cc3)C(=O)C2C1 (stereo unspecified)	0	0	6.31µM	11.2µM	?
COc1ccc(CNC(=O)Nc2ccc(C)cc2C)cc1	0	0	?	0	0
N#CC1=C(N)C(C#N)(C#N)[C@H](c2ccoc2)[C@H]2CN(Cc3ccccc3)CC=C12	0	7.31µM	0	0	16.4µM
Cn1c2ccsc2c2ncn(Cc3ccc(F)cc3)c(=O)c21	-	?	-	-	0.26µM
Cc1c(-c2ccccc2)[nH]n2c(=O)c3c(nc12)CCCC3	0	0	?	0	?
O=C(Nc1ccc(N2CCN(C(=O)c3cccs3)CC2)c(Cl)c1)c1cccnc1	-79	0	0	0	0
CCCCCC(=O)O[C@H](CC(=O)O)C[N+](C)(C)C	-	-	0	0	-
COCCCNC(=O)/C(C#N)=C/c1c(N2CCN(C)CC2)nc2ccccn2c1=O	0	21µM	0	0	?
CN1c2ccccc2C(C)(C)C12C=Nc1c(ccc3ccccc13)O2 (stereo unspecified)	-58	0	20µM	?	0
